Reference: PubChem BioAssay (Tox21)
“And” between values parts separate entries of the source, which are not always exact repeats. Equal values may be shown once. Inconclusive results are not listed. A structure can be active in one record and inactive in another. The source made the active and inactive calls. Unless noted, calls follow the shape of the full dose curve.

Assays:
[1] = Nuclear factor erythroid 2-related factor 2/antioxidant responsive element (Nrf2/ARE) small molecule agonists: qHTS cell viability counter screen in human keratinocytes (AID 1919968; active = well fitted curve in the direction sought with a large enough effect in the repeat runs; an effect the other way counts as inactive or inconclusive; also: potency is read from the fitted curve at half-maximal effect; nearly all actives have a fitted effect of over 55% in size)
Procedure, shortened: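 Measured as CellTiter-Fluor fluorescence, this readout tracks cytotoxicity in the same wells as the ARE-luciferase screen. HaCaT reporter cells (1,500/well) received compounds after a 5 h pre-incubation and were exposed for 23 h.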

[2] = target: KiSS-1 receptor (Homo sapiens) (UniProt Q969F8); assay: Human kisspeptin (KISS1R) small molecule agonists, calcium flux assay in KISS1R-HEK293 cells (AID 1920064; active = well fitted curve in the direction sought with a large enough effect in the repeat runs; an effect the other way counts as inactive or inconclusive; also: % is scaled to controls: 0 for no effect and ±100 for the full control effect)
Procedure, shortened: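 Measures KISS1R agonism through calcium-sensitive dye fluorescence in stably transfected HEK293 cells, read for 3 min after pin-tool compound delivery; 15-point titrations in triplicate.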

[3] = p53 small molecule agonists, cell-based qHTS assay with human liver microsomes (AID 1963577);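 also: p53 response element beta-lactamase reporter cells with liver microsomes plus NADPH; % is scaled to controls: 0 for no effect and ±100 for the full control effect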
Procedure, shortened: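 In this qHTS, p53 response-element beta-lactamase cells receive test compound together with a microsome/NADPH activating system (0.5 mg/mL final each) and are incubated 16 h at 37 C before LiveBLAzer fluorescence detection.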

[4] = p53 small molecule agonists, cell-based qHTS assay with rat liver microsomes (AID 1963578); also: % is scaled to controls: 0 for no effect and ±100 for the full control effect
Procedure, shortened: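 Agonist mode in p53RE-bla reporter cells, with compounds co-incubated 16 h at 37 C alongside 0.5 mg/mL rat liver microsomes and 0.5 mg/mL NADPH (final), followed by a 2 h LiveBLAzer detection step.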

[5] = p53 small molecule agonists, cell-based qHTS assay with human liver microsomes: qHTS cell viability counter screen (AID 1963579); also: nearly all actives have a fitted effect of over 45% in size; also: potency is read from the fitted curve at half-maximal effect
Procedure, shortened: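 Metabolically activated exposure: compounds, human liver microsomes and NADPH (0.5 mg/mL final apiece) were added to p53RE-bla cells seeded 5 h earlier, left 16 h at 37 C, and then assessed for viability by CellTiter-Glo luminescence.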

[6] = p53 small molecule agonists, cell-based qHTS assay with rat liver microsomes: qHTS cell viability counter screen (AID 1963580); also: nearly all actives have a fitted effect of over 45% in size; also: potency is read from the fitted curve at half-maximal effect
Procedure, shortened: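 In HCT-116 cells carrying a p53 response element-bla reporter, compounds were metabolically activated in situ by rat liver microsomes with NADPH over 16 h. Cell ATP content then served as the cytotoxicity measure.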

[7] = target: 5-hydroxytryptamine receptor 2A (Homo sapiens) (UniProt P28223); assay: 5-hydroxytryptamine receptor 2A (HTR2A) small molecule antagonists, cell-based qHTS assay (AID 1963586); also: % is scaled to controls: 0 for no effect and ±100 for the full control effect; nearly all actives have a fitted effect of over 45% in size
Procedure, shortened: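 Antagonist-mode intracellular calcium assay: DOI (4 nM) added after 5 min compound pre-incubation at room temperature to dye-loaded HTR2A-CHO cells. Fluorescence followed for 3 min, sampled every second.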

[8] = target: 5-hydroxytryptamine receptor 2A (Homo sapiens) (UniProt P28223); assay: 5-hydroxytryptamine receptor 2A (HTR2A) small molecule agonists, cell-based qHTS assay (AID 1963587); also: nearly all actives have a fitted effect of over 30% in size; also: potency is read from the fitted curve at half-maximal effect
Procedure, shortened: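 HTR2A-CHO cells, plated 18 h at 37 C/5% CO2, dye-loaded 1 h at 37 C; compounds in DMSO added by pin tool (agonist mode). Intracellular calcium flux read as kinetic fluorescence on FDSS over 2 min at 1 s intervals.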

[9] = target: Muscarinic acetylcholine receptor M1 (Homo sapiens) (UniProt P11229); assay: Cholinergic receptor muscarinic 1 (CHRM1) small molecule antagonists, cell-based qHTS assay (AID 1963588); also: % is scaled to controls: 0 for no effect and ±100 for the full control effect; nearly all actives have a fitted effect of over 40% in size
Procedure, shortened: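 CHRM1-CHO calcium-flux assay, antagonist mode. Cells were seeded 18 h, dye-loaded 1 h at 37 C and given compound for 5 min at RT, then acetylcholine was added at 50nM. FDSS fluorescence was read 3 min; 15 concentrations, three runs.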

[10] = target: Muscarinic acetylcholine receptor M1 (Homo sapiens) (UniProt P11229); assay: Cholinergic receptor muscarinic 1 (CHRM1) small molecule agonists, cell-based qHTS assay (AID 1963589); also: % is scaled to controls: 0 for no effect and ±100 for the full control effect; nearly all actives have a fitted effect of over 35% in size
Procedure, shortened: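 Each compound was tested at 15 concentrations across three independent runs on dye-loaded CHO cells stably expressing human CHRM1, reading intracellular calcium fluorescence kinetically at 1 sec intervals.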

[11] = target: Beta-2 adrenergic receptor (Homo sapiens) (UniProt P07550); assay: Adrenergic beta2 receptor (ADRB2) small molecule antagonists, cell-based qHTS assay (AID 1963592); also: series mostly up to about 92 µM; % is scaled to controls: 0 for no effect and ±100 for the full control effect; nearly all actives have a fitted effect of over 50% in size
Procedure, shortened: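 Cells (CHO, stable ADRB2 overexpression) incubated 18-20hr at 37C; compounds added from DMSO; agonist mix (1nM isoproterenol, 100uM IBMX, 25uM Ro-20-1724) added; 0.5hr RT; d2-cAMP and anti-cAMP-cryptate added; 1hr RT; 665/615 nm read.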

[12] = target: D(2) dopamine receptor (Homo sapiens) (UniProt P14416); assay: Dopamine D2 receptor (DRD2) small molecule agonists, cell-based qHTS assay (AID 1963594); also: % is scaled to controls: 0 for no effect and ±100 for the full control effect; nearly all actives have a fitted effect of over 35% in size
Procedure, shortened: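 HEK293 cells stably expressing DRD2 were cultured 24 h at 37 C, then given Ro20-1724 (0.1 mM final) and compounds for 10 min at room temperature. NKH477 (200nM) was then added for 30 min. cAMP was read by HTRF.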

[13] = target: D(2) dopamine receptor (Homo sapiens) (UniProt P14416); assay: Dopamine D2 receptor (DRD2) small molecule antagonists, cell-based qHTS assay (AID 1963595; active = well fitted inhibition curve with a large enough effect in the signal ratio in the repeat runs, with a control signal flat; the % refers to the signal ratio; also: potency is read from the fitted curve at half-maximal effect)
Procedure, shortened: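 Antagonism was scored as restored cAMP in HEK293-DRD2 cells. These cells were stimulated with 200 nM NKH477 and 12 nM quinpirole for 30 min at room temperature, in the presence of 0.1 mM Ro20-1724.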

[14] = G protein-coupled receptor (GPCR) small molecule agonists, calcium flux assay: HEK293 wild type cell line counter screen (AID 1920065); also: % is scaled to controls: 0 for no effect and ±100 for the full control effect
Procedure, shortened: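 Readout: fluorescence at 480 nm excitation/540 nm emission, sampled at 1 s intervals for 3 min. Cells had been cultured 18 h, then dye-loaded 1 h at 37 C before compound or ATP addition.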

[15] = p53 small molecule agonists, cell-based qHTS assay: qHTS cell viability counter screen (AID 1963581); also: potency is read from the fitted curve at half-maximal effect; nearly all actives have a fitted effect of over 45% in size
Procedure, shortened: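 In the same plates used for the p53 bla reporter, HCT-116 cells given compounds for 16 h at 37 C received CellTiter-Glo; luminescence was recorded 30 min later at room temperature.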

[16] = cAMP Responsive Elements (CRE) small molecule antagonists, cell-based qHTS assay (AID 1963591; active = well fitted inhibition curve with a large enough effect in the signal ratio in the repeat runs, not every such curve was filed as active; the % refers to the signal ratio; also: % is scaled to controls: 0 for no effect and ±100 for the full control effect)
Procedure, shortened: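 Inhibition of NKH477-driven (0.25 uM final) CRE-beta-lactamase signal in HEK293T cells, 3 h compound exposure at 37 °C, detected by FRET substrate fluorescence.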

[17] = target: Beta-2 adrenergic receptor (Homo sapiens) (UniProt P07550); assay: Adrenergic beta2 receptor (ADRB2) small molecule agonists, cell-based qHTS assay (AID 1963593)
Procedure, shortened: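 CHO cells stably over-expressing ADRB2 were plated overnight at 37C, then dosed with compounds plus a stimulation mix containing 100uM IBMX and 25uM Ro-20-1724 for 0.5hr at room temperature. cAMP was measured by HTRF competition, 1hr.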

Sequence of Muscarinic acetylcholine receptor M1 (Homo sapiens) (P11229 whole entry, looked up): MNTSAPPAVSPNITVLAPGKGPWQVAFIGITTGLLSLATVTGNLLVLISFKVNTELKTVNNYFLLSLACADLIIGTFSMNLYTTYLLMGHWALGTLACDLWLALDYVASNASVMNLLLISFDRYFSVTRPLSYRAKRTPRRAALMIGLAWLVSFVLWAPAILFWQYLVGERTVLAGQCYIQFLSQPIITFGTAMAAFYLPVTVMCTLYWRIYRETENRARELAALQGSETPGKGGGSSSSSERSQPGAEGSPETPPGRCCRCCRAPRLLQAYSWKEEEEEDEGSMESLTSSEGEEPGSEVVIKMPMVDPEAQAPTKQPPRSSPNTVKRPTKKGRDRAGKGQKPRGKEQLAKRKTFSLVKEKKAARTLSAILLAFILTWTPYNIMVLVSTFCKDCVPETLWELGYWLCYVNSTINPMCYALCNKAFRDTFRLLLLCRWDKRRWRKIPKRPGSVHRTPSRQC
Sequence of 5-hydroxytryptamine receptor 2A (Homo sapiens) (P28223 whole entry, looked up): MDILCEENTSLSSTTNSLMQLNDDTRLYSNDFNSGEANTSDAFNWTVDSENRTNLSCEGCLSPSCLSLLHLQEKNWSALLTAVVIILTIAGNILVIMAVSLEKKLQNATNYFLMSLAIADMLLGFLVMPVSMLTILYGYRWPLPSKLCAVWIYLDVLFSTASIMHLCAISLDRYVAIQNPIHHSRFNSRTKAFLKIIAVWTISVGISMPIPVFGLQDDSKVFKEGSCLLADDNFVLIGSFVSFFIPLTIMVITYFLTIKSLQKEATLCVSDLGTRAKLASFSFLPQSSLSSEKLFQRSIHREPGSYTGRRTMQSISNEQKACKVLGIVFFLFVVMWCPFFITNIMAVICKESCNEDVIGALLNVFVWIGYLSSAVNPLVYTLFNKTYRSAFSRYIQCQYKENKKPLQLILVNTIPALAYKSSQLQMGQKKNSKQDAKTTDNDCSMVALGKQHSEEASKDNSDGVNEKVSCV
Sequence of Beta-2 adrenergic receptor (Homo sapiens) (P07550 whole entry, looked up): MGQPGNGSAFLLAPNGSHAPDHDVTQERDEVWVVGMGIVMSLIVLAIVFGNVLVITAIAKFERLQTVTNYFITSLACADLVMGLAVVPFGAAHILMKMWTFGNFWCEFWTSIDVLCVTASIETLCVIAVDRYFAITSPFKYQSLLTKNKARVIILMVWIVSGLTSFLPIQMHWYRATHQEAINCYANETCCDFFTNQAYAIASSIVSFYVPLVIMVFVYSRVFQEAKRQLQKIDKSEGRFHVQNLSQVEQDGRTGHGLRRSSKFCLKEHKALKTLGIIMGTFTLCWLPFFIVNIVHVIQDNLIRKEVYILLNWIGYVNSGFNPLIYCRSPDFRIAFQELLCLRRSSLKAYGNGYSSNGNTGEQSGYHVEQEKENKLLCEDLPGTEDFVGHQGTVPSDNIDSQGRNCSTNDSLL
Sequence of D(2) dopamine receptor (Homo sapiens) (P14416 whole entry, looked up): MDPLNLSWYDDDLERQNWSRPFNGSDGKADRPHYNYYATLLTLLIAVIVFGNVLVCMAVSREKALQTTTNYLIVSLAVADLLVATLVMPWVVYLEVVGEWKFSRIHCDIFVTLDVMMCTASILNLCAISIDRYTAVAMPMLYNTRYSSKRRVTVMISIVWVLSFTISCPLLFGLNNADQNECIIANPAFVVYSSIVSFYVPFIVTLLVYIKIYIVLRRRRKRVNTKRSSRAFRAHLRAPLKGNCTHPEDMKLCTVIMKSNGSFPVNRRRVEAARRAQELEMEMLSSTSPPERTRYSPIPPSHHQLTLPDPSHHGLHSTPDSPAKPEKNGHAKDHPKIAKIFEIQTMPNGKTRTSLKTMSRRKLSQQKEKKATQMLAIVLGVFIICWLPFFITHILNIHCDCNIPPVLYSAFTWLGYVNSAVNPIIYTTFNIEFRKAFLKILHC
Sequence of KiSS-1 receptor (Homo sapiens) (Q969F8 whole entry, looked up): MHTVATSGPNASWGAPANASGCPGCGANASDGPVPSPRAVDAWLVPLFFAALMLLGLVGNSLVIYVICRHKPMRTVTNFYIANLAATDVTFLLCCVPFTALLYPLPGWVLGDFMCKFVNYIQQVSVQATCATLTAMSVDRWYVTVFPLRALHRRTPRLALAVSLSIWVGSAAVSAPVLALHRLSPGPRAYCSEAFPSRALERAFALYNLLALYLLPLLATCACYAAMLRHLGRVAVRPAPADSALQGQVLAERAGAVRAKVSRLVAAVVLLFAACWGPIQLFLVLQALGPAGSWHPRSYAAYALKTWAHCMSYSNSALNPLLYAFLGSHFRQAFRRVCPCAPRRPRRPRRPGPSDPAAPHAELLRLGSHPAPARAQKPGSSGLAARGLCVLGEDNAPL

O=C(Nc1ccc([N+](=O)[O-])cc1Cl)c1cc(Cl)ccc1O
active: Potency [1] 1.93 µM and 291 nM
inactive: Potency [2] | Potency [3] | Potency [4] | Potency [5] | Potency [6] | Potency [7] | Potency [8] | activity, negative = inhibition [9] -9.19% [at 12.6 µM] | Potency [10] | activity change, negative = inhibition [11] -7.38% [at 19 µM] | Potency [12] | Potency [13]

CCCCC(CC)COC(=O)CC(C(=O)OCC(CC)CCCC)S(=O)(=O)O (stereo not drawn)
inactive and 61.1 µM (active): Potency [13]
inactive: Potency [14] | Potency [3] | Potency [4] | Potency [7] | Potency [9] | Potency [16] | Potency [11] | Potency [17] | Potency [12]
44 µM (active) and inactive: Potency [5]
active: Potency [1] 26.3 µM | Potency [6] 35 µM | Potency [15] 39.2 µM | Potency [8] 42 µM and 43.6 µM
